The supplement of paper PMC13380429

Tested on: Vero E6 infected with SARS-CoV-2
Assay: inhibition of SARS-CoV-2 cytopathic effect; higher = more antiviral protection, active = above 15
Conditions: 48 h

Measured: inhibition of SARS-CoV-2 cytopathic effect

Cc1ncc(-c2ccnc(Nc3ccc(S(C)(=O)=O)cc3)n2)n1C(C)C
inactive: 1 nM 0.38% | 8.33 nM -1.83% | 100 nM -1.95% | 833.33 nM 6.02% | 10000 nM -2.7%

CN(C)CCC(c1ccc(Br)cc1)c1ccccn1 (stereo not given) [brompheniramine]
inactive: 1 nM 4.45% | 8.33 nM 3.77% | 100 nM -3.1% | 833.33 nM -0.09% | 10000 nM -4.65%

CC(C)(C)c1ccc(-c2nc3ccccc3[nH]2)cc1
inactive: 1 nM -0.43% | 8.33 nM -0.22% | 100 nM 1.49% | 833.33 nM 3.96% | 10000 nM 4.75%

OCc1ccccc1O[C@@H]1O[C@H](CO)[C@@H](O)[C@H](O)[C@H]1O [salicin]
inactive: 1 nM 0.33% | 8.33 nM 2.34% | 100 nM 1.75% | 833.33 nM 2.27% | 10000 nM 5.91%

Nc1ncnc2c1ncn2C1CCCO1 (stereo not given)
inactive: 1 nM 2.17% | 8.33 nM 3.9% | 100 nM -1% | 833.33 nM 2.95% | 10000 nM -0.8%

Cc1onc(-c2c(Cl)cccc2Cl)c1C(=O)N[C@@H]1C(=O)N2[C@@H]1SC(C)(C)[C@@H]2C(=O)O [dicloxacillin]
inactive: 1 nM 0.8% | 8.33 nM -0.85% | 100 nM -0.59% | 833.33 nM 1% | 10000 nM 1.51%

Nc1cccc2c(=O)[nH][nH]c(=O)c12 [monosodium-alpha-luminol]
inactive: 1 nM -0.8% | 8.33 nM 0.14% | 100 nM -1.27% | 833.33 nM -0.92% | 10000 nM 2.06%

CN[C@@H](C)C(=O)N[C@H](C(=O)N1CCC[C@H]1C(=O)Nc1sc(-c2ncco2)nc1-c1ccccc1)C1CCCCC1
inactive: 1 nM -0.55% | 8.33 nM -0.2% | 100 nM -0.7% | 833.33 nM 0.89% | 10000 nM 0.18%

Oc1c(I)cc(Cl)c2cccnc12 [clioquinol]
inactive: 1 nM -4.79% | 8.33 nM -6.61% | 100 nM -4.78% | 833.33 nM -5.93% | 10000 nM -9.21%

CC[C@H]1[C@@H](O)[C@@H]2[C@H](CC[C@]3(C)[C@@H]([C@H](C)CCOS(=O)(=O)O)CC[C@@H]23)[C@@]2(C)CC[C@@H](O)C[C@@H]12
inactive: 1 nM 0.86% | 8.33 nM 1.92% | 100 nM -0.03% | 833.33 nM 1.94% | 10000 nM 1.9%

Cc1ccccc1C(C(=O)NC1CCCCC1)N(C(=O)Cn1ccnc1C)c1cccc(F)c1 (stereo not given)
inactive: 1 nM -0.81% | 8.33 nM -1.8% | 100 nM 0.77% | 833.33 nM 1.79% | 10000 nM -0.96%

CC(C)(Sc1ccc(CCN(CCCCC2CCCCC2)C(=O)NC2CCCCC2)cc1)C(=O)O
inactive: 1 nM -11.4% | 8.33 nM -10% | 100 nM -5.76% | 833.33 nM -3.65% | 10000 nM -8.5%

CC1CCN(CCCC(=O)c2ccc(F)cc2)CC1 [melperone]
inactive: 1 nM 1.03% | 8.33 nM -0.88% | 100 nM -1.43% | 833.33 nM 0.99% | 10000 nM 2.13%

CC(N)CCCC(C)(C)O (stereo not given) [heptaminol]
inactive: 1 nM 0.22% | 8.33 nM 3.55% | 100 nM 2.95% | 833.33 nM -3.4% | 10000 nM 0.76%

CN[C@@H](C)C(=O)N[C@H](C(=O)N1CCC[C@H]1C(=O)Nc1snnc1-c1ccccc1)C1CCCCC1
inactive: 1 nM 0.62% | 8.33 nM -0.64% | 100 nM -0.23% | 833.33 nM -0.79% | 10000 nM -5.99%

COc1ccc(CNC(=O)Nc2ncc([N+](=O)[O-])s2)cc1
inactive: 1 nM -1.91% | 8.33 nM 2.48% | 100 nM -0.26% | 833.33 nM -1.47% | 10000 nM 2.28%

COc1ccc(C(=O)CC2(O)C(=O)Nc3c(Cl)ccc(Cl)c32)cc1 (stereo not given)
inactive: 1 nM 2.13% | 8.33 nM 3.01% | 100 nM -1.11% | 833.33 nM 1.43% | 10000 nM -1.83%

Brc1c(Br)c(Br)c2[nH]nnc2c1Br [4,5,6,7-tetrabromobenzotriazole]
inactive: 1 nM 1.42% | 8.33 nM 3.75% | 100 nM -0.07% | 833.33 nM 1.63% | 10000 nM 3.61%

Cc1nc(C)c(C)nc1C [chuanxiongzine]
inactive: 1 nM 2.81% | 8.33 nM 0.85% | 100 nM 2.51% | 833.33 nM 5.75% | 10000 nM 1.87%

CC=C1C(=O)C[C@H]2[C@@H]3CCC4=CC(=O)CC[C@]4(C)[C@H]3CC[C@]12C
inactive: 1 nM 0.03% | 8.33 nM -0.87% | 100 nM -1.56% | 833.33 nM -0.96% | 10000 nM 4.3%

O=c1ccc2ccc(O)c(O)c2o1 [daphnetin]
inactive: 1 nM -1.96% | 8.33 nM 2.35% | 100 nM -2.13% | 833.33 nM 4.54% | 10000 nM 2.15%

C=C[C@@](C)(/C=C/c1ccc(O)cc1)CCC=C(C)C [bakuchiol]
inactive: 1 nM 1.64% | 8.33 nM 2.39% | 100 nM 0.23% | 833.33 nM 0.59% | 10000 nM 0.79%

CN1C2CCC1CC(OC(c1ccccc1)c1ccc(Cl)cc1)C2 (stereo not given)
active: 10000 nM 17.4%
inactive: 1 nM 5.63% | 8.33 nM 6.26% | 100 nM -1.76% | 833.33 nM -2.87%

COc1ccc(-c2ccc(=N)n(CCCC(=O)O)n2)cc1 [gabazine]
inactive: 1 nM 0.8% | 8.33 nM 2.86% | 100 nM 5.99% | 833.33 nM -1.31% | 10000 nM -0.62%

O=c1[nH]c2cc(C(F)(F)F)c(N3CCOCC3)cc2n(CP(=O)(O)O)c1=O
inactive: 1 nM 0.45% | 8.33 nM 0.83% | 100 nM -1.59% | 833.33 nM 1.35% | 10000 nM -2.92%

O=C1S/C(=C\c2ccc(OCc3cccc(B(O)O)c3)cc2)C(=O)N1Cc1ccc(F)cc1
inactive: 1 nM -1.35% | 8.33 nM 1.46% | 100 nM 0.45% | 833.33 nM 3.95% | 10000 nM -1.14%

CCCCc1nc(Cl)c(CO)n1Cc1ccc(-c2ccccc2-c2nnn[nH]2)cc1 [losartan]
inactive: 1 nM 0.46% | 8.33 nM 1.87% | 100 nM -0.81% | 833.33 nM -2.88% | 10000 nM -1.4%

Oc1ccc(C(O)CNCCCCCCNCC(O)c2ccc(O)c(O)c2)cc1O (stereo not given) [hexoprenaline]
inactive: 1 nM -3.2% | 8.33 nM 0.65% | 100 nM 2.27% | 833.33 nM -1.49% | 10000 nM -2.87%

O[C@H]1CC[C@H](Nc2nc(-c3ccccc3)nc3[nH]ccc23)CC1
inactive: 1 nM -1.91% | 8.33 nM -3.12% | 100 nM -4.27% | 833.33 nM -1.49% | 10000 nM -0.8%

COc1nccc(-c2c(-c3ccc(F)cc3)ncn2[C@H]2CC[C@H](O)CC2)n1
inactive: 1 nM 5.42% | 8.33 nM 6.4% | 100 nM 3.88% | 833.33 nM 2.66% | 10000 nM 7.7%

O=C(O)c1cc(O)c2c3nc4ccccc4oc-3cc(=O)c2n1 [pirenoxine]
inactive: 1 nM 0.17% | 8.33 nM 3.09% | 100 nM 2.36% | 833.33 nM -0.17% | 10000 nM 3.17%

COc1ccc2c(c1OC)C(=O)O[C@@H]2[C@H]1c2c(cc3c(c2OC)OCO3)CCN1C [noscapine]
inactive: 1 nM -3% | 8.33 nM 0.3% | 100 nM -0.27% | 833.33 nM -0.71% | 10000 nM -2.79%

O=C(O)c1ccc(O)c2ncccc12
inactive: 1 nM 0.11% | 8.33 nM 1.32% | 100 nM 1.3% | 833.33 nM 3.02% | 10000 nM 1.28%

CCOC(=O)c1c(CSc2ccccc2)n(C)c2cc(Br)c(O)c(CN(C)C)c12 [arbidol]
inactive: 1 nM -1.24% | 8.33 nM 3.62% | 100 nM 2.92% | 833.33 nM 4.8% | 10000 nM 3.91%

CCS(=O)(=O)c1ccc2oc(-c3ccc4ccccc4c3)nc2c1 [ezutromid]
inactive: 1 nM 3.38% | 8.33 nM 0.67% | 100 nM -1.92% | 833.33 nM 2.64% | 10000 nM 1.18%

CC(C)C[C@H](NC(=O)CNC(=O)[C@H](Cc1ccc(O)cc1)NC(=O)[C@H](CO)NC(=O)[C@H](Cc1c[nH]c2ccccc12)NC(=O)[C@H](Cc1cnc[nH]1)NC(=O)[C@@H]1CCC(=O)N1)C(=O)N[C@@H](CCCNC(=N)N)C(=O)N1CCC[C@H]1C(=O)NCC(N)=O [gonadorelin]
inactive: 1 nM -1.95% | 8.33 nM -2.66% | 100 nM 0.47% | 833.33 nM -1.19% | 10000 nM 1.93%

CN/C(=N\c1ccc(C2=NNC(=O)CC2C)cc1)NC#N (stereo not given) [siguazodan]
inactive: 1 nM 1.52% | 8.33 nM 1.14% | 100 nM -0.26% | 833.33 nM 1.67% | 10000 nM -1.34%

CCCCc1cc2ccccc2c(OCCN(C)C)n1 [dimethisoquin]
inactive: 1 nM 0.87% | 8.33 nM 1.84% | 100 nM -0.28% | 833.33 nM 0.5% | 10000 nM -2.53%

COc1cccc(OC)c1C(=O)N[C@@H]1C(=O)N2[C@@H]1SC(C)(C)[C@@H]2C(=O)O [methicillin]
inactive: 1 nM -3.39% | 8.33 nM 1.78% | 100 nM -1.39% | 833.33 nM -0.54% | 10000 nM 1.21%

CCCCOc1cc(CC2CNC(=O)N2)ccc1OC (stereo not given)
inactive: 1 nM -0.73% | 8.33 nM 1.6% | 100 nM -3.01% | 833.33 nM -0.63% | 10000 nM -1.88%

CCCCCC(C)N (stereo not given) [tuaminoheptane]
inactive: 1 nM 1.21% | 8.33 nM 1.95% | 100 nM 0.51% | 833.33 nM 3.02% | 10000 nM 1.11%
